Screening results from PubChem BioAssay.
LANA DNA inh – KSHV C-LANA DNA binding inhibition; MBP-C-LANA/FAM-LBS DNA binding, fluorescence polarization; inhibition, % at 9 µM; 0.078% of 340,000 active; AID 504423;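 active means highest replicate inhibition at or above 60% at 9 µM, even if other replicates fall short; inactive means all replicates below 60% inhibition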;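 further: 0% = neutral control wells and 100% = 4 µM acridine orange control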
cardiac RTF act – increases calcium sensitivity of human cardiac regulated thin filaments | IANBD-labeled TnC RTF fluorescence at EC20 calcium; 0% EC20 calcium, 100% full calcium | activation, % at 7.2 µM | P19429+P45379 | 0.24% of 340,000 active;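 active means activation above the mean over all tested compounds plus 3 SD, cut at about 30% in these data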;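 further: rise in fluorescence read as greater calcium sensitivity of cardiac thin filaments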
eLon inh – inhibits E. coli Lon protease | purified E. coli Lon protease, fluorescence polarization | inhibition, % at 7.94 µM | 0.42% of 360,000 active; in the data active means inhibition above about 13%, passing the limit was not always enough;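 further: 0% = enzyme with probe and DMSO and 100% = no enzyme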
Cardiac RTF inh – cardiac RTF calcium desensitization; P19429+P45379; IANBD-labeled cardiac RTF, Ca2+ fluorescence; inhibition, % at 7.15 µM; 0.12% of 340,000 active; AID 493244;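 active means inhibition above the mean inhibition of all tested compounds plus 3 SD, cut at about 17% in these data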;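 further: assay run at fixed EC70 calcium of 1.6 mM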
LANA-H2A inh – blocks KSHV LANA binding to histone H2A/H2B; inhibition, % (test concentration not listed); cell-free LANA-H2A/H2B peptide, fluorescence polarization; 0.6% of 320,000 active; in the data active means inhibition mostly above about 10%, no sharp cut-off; inactive means mostly below about 6.7%
Keap1-Nrf2 PPI – disrupts human Keap1 binding to Nrf2 peptide. Keap1 Kelch-Nrf2 peptide fluorescence polarization, 1536-well. inhibition, % at 9.4 µM. 0.15% of 340,000 active; in the data active means inhibition above about 12%; inconclusive means no clear call, values can overlap the other calls; inactive means below about 7.3%;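 further: human Keap1 Kelch domain with fluorescein labeled Nrf2 9mer peptide probe; 0% = neutral control wells and 100% = peptide positive control; higher means more block of Keap1 binding to Nrf2 peptide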
Target sequence (Q14145 whole entry, looked up, the tested form may be a part): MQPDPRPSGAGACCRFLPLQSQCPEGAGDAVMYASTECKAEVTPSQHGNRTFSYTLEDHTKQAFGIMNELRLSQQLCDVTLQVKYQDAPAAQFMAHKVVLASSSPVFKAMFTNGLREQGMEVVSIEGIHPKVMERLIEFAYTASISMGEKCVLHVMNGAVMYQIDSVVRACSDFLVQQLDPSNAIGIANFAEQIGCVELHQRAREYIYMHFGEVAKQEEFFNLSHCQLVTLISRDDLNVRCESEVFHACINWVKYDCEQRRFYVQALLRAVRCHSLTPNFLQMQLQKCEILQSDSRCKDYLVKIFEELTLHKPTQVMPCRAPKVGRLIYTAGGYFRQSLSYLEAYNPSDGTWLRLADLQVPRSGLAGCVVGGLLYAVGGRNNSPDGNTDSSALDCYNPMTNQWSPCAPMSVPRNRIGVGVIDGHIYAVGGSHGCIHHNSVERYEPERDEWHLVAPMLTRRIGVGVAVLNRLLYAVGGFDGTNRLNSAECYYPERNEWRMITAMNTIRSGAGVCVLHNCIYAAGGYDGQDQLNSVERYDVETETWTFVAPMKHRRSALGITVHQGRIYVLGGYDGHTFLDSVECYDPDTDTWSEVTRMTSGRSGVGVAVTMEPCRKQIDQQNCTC
eLon confirm – E. coli Lon inhibition confirmation. shares compounds with eLon inh. purified E. coli Lon, fluorescence polarization. inhibition, % at 7.94 µM. 31% of 1,400 active; in the data active means inhibition above about 16%;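 further: 0% = enzyme with probe and DMSO and 100% = no enzyme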
* = called active by the depositor; i = inactive; ? = inconclusive; · = no result given; + = active, no number. Hits are enriched below; roughly 1.3% of the tested compounds scored in any of these assays.

SMILES	LANA DNA inh	cardiac RTF act	eLon inh	Cardiac RTF inh	LANA-H2A inh	Keap1-Nrf2 PPI	eLon confirm
Cc1ccc(SCCC(=O)Nc2ccccc2Br)cc1	1	1	0	6	6	-2	·
O=C(NC1CC1)C1=C[C@@H](c2csc3ccccc23)C[C@@H](OCc2ccc(CO)cc2)O1	0	0	-2	7	-1	-4	·
O=C(N/N=C/c1cc2c3c(c1O)CCCN3CCC2)c1ccccc1O	4	8	67*	2	·	-6	104*
CCOc1ccc(N=Cc2ccc(N(C)C)cc2)c(O)c1	·	·	126*	·	·	·	78*
CCc1cccc(NC(=O)CCCn2nc(CC)n3c(cc4occc43)c2=O)c1	-2	5	29*	-14	-5	-7	-5
CCNC(=O)COC(=O)c1cc(C)n(-c2ccccc2)c1C	-1	4	-1	6	0	-3	·
COc1ccc(/C=N/c2c(-c3ccco3)nc3ccccn23)cc1OC	3	3	32*	-2	-1	?	-3
O=c1c2cc(Br)ccc2nc2n1CCCCC2	-1	-5	-3	6	-5	0	·
O=C(c1ccccc1Cl)N(Cc1ccc(Cl)c(Cl)c1)N1C(=O)CCCC1=O	1	7	18*	-3	0	-1	5
Brc1ccc(C2=CC(c3cccs3)n3ncnc3N2)cc1 (stereo unspecified)	101*	707*	141*	i	59*	55*	161*
O=C(Nc1ccccc1Cl)c1cccc(NC(=O)C2CCCC2)c1	0	4	-4	4	-3	-2	·
CCCCOc1cccc(C(=O)NC(=S)Nc2cccnc2)c1	0	2	19*	-3	-1	-2	-46
COc1ccc(NC(=O)C2(C)Cc3c(-c4cccc(NC(C)=O)c4)ccnc3O2)cn1 (stereo unspecified)	·	·	28*	·	·	·	2
Cn1ccc2c([N+](=O)[O-])cccc2c1=O	5	0	-13	-8	-1	0	·
CN1CCN(S(=O)(=O)NC[C@H]2O[C@@H](n3cnc4c(N)ncnc43)[C@H](O)[C@@H]2O)CC1	-1	-8	-7	-5	·	5	·
COCCN(CC(=O)Nc1ccccc1C(F)(F)F)C(=O)/C=C/c1ccc2ccccc2n1	2	0	-9	-1	2	-7	·
COCCNc1ncnc2c1ncn2[C@H]1CN(Cc2ccncc2)C[C@@H](CO)O1	·	·	4	·	·	·	·
CC1CCc2nc(NC(=O)C3COc4ccccc4O3)sc2C1 (stereo unspecified)	2	2	34*	-4	0	-6	0
O=C(c1ccc2c(c1)CCN2S(=O)(=O)c1ccccc1)N1CCN(c2ccccc2)CC1	-1	4	-15	-6	-1	3	·
Cc1c(N/C(=N/S(=O)(=O)c2cc([N+](=O)[O-])ccc2Cl)c2ccccc2)c(=O)n(-c2ccccc2)n1C	-2	-3	19*	-15	-2	0	-11
CN1C=CC2=C(C#N)C(N)C(C#N)(C#N)C(c3ccccc3)C2C1 (stereo unspecified)	41	40*	17*	-36	8	10	-31
Cc1cc(-c2csc(N)n2)c(C)n1C	0	1	16*	-4	-8	0	1
Cc1ccc(C(O)c2ncc(-c3cccc(C(F)(F)F)c3)[nH]2)cc1 (stereo unspecified)	·	·	15*	·	·	·	2
CCOC(=O)c1c(C)oc2c1c(C=NCCC(=O)O)c(O)c1ccccc12	-1	0	15*	-4	-1	-5	30*
O=C(COc1ccc(F)cc1Cl)NC1CCCCCC1	-1	-4	160*	-4	-4	4	-8
SMILES	LANA DNA inh	cardiac RTF act	eLon inh	Cardiac RTF inh	LANA-H2A inh	Keap1-Nrf2 PPI	eLon confirm
Cn1nc([N+](=O)[O-])nc1Sc1nnnn1-c1ccc(C(=O)O)cc1	0	-4	-5	-2	1	4	·
Nc1c(C(=O)N/N=C/c2cccnc2)oc2nc(-c3ccco3)cc(-c3ccco3)c12	·	·	56*	·	3	·	-152
O=C(CSc1ncccn1)Nc1cccc(S(=O)(=O)N2CCOCC2)c1	0	-6	-18	-5	-3	-2	·
CC/C(=C\C(=O)c1ccncc1)Nc1ccc(O)cc1	0	1	26*	-2	3	-1	-4
C[C@@H](O)CC(=O)O	-3	4	8	15	-5	-6	·
Cc1ccc(C(=O)Nn2c(O)c(C=C3N=c4ccccc4=N3)sc2=S)cc1	1	-1	26*	-2	2	1	33*
Cc1cccc(N)c1-c1c(C)cccc1N	0	12	2	9	-1	-5	·
Cc1ccccc1OCC(=O)Nc1cccc(S(=O)(=O)NC2=NCCC2)c1	0	5	-3	4	-5	3	·
Cc1nnc(N2C(=O)c3cccc4c([N+](=O)[O-])ccc(c34)C2=O)s1	1	12	15*	-12	1	0	13
O=C(O)c1ccc(/C=C2/SC(=S)N(Cc3ccccc3)C2=O)cc1	-1	-2	3	-11	0	3	·
COc1ccc(OCCN2CCC(C(=O)NC(c3ccc(F)cc3)c3ccc4ccccc4n3)CC2)cc1 (stereo unspecified)	·	·	24*	·	·	·	-16
COc1cc(-c2c(C(C)=O)c(C)nc3c2C(=O)c2ccccc2-3)cc(OC)c1OC	-1	-6	-3	1	·	7	·
COc1cc(/C=C/C(=O)O)ccc1O	1	0	-7	0	-9	0	·
Cc1ncc(CO)c2c1Oc1nc(-c3ccccc3)nc(SCC(=O)N3CCOCC3)c1C2	-3	-6	7	1	0	-3	·
CCN1CCN(C(=O)NC2CCCCC2)CC1	1	-7	45*	1	-2	-1	0
CC(COc1ccc(C(C)C)cc1)NC(=O)c1ccc(Br)o1 (stereo unspecified)	0	-2	1	1	6	-1	·
CCN1CCc2c(sc(NC(=O)Cc3ccccc3)c2C(N)=O)C1	0	-4	-5	5	-8	-1	·
